Among the data in PubChem BioAssay (EPA / NIEHS) are outcome and AC50 values, retold here.

The source made the active and inactive calls. The calls were made as follows: active = hit-call score of the fitted dose curve at least 0.9, where 1 is the maximum; inconclusive = response in the unintended direction; inactive = score below 0.9.

For this assay, the target named is Estrogen receptor (Homo sapiens) (UniProt P03372). Kind of assay: OT_ER_ERaERa_1440: Odyssey Thera (OT) 24-hour HEK293T Protein-Complementation Assay for Estrogen Receptor-alpha/-alpha Homodimer (AID 2283349).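 Also: hits raise fluorescence above DMSO for agonists and antagonists alike.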 As for the experimental part: OT_ER_ERaERa_1440 is a cell-based assay that uses HEK293T, a human kidney cell line, with measurements taken at 24 hours after chemical dosing in a 384-well plate.OT_ER_ERaERa_1440 is one of one assay component(s) measured or calculated from the OT_ER_ERaERa_1440 assay. It is designed to make measurements of protein fragment complementation, a form of binding reporter, as detected with fluorescence intensity signals by Protein-fragment Complementation technology.Data from the assay component OT_ER_ERaERa_1440 was analyzed into 1 assay endpoint. This assay endpoint, OT_ER_ERaERa_1440, was analyzed in the positive analysis fitting direction relative to DMSO as the negative control and baseline of activity. Using a type of binding reporter, measures of receptor for gain-of-signal activity can be used to understand the binding at the pathway-level as they relate to the gene ESR1. Furthermore, this assay endpoint can be referred to as a primary readout, because the performed assay has only produced 1 assay endpoint. To generalize the intended target to other relatable targets, this assay endpoint is annotated to the nuclear receptor intended target family, where the subfamily is steroidal.
Chain of Estrogen receptor (Homo sapiens) (P03372 whole entry, looked up, the tested form may be a part): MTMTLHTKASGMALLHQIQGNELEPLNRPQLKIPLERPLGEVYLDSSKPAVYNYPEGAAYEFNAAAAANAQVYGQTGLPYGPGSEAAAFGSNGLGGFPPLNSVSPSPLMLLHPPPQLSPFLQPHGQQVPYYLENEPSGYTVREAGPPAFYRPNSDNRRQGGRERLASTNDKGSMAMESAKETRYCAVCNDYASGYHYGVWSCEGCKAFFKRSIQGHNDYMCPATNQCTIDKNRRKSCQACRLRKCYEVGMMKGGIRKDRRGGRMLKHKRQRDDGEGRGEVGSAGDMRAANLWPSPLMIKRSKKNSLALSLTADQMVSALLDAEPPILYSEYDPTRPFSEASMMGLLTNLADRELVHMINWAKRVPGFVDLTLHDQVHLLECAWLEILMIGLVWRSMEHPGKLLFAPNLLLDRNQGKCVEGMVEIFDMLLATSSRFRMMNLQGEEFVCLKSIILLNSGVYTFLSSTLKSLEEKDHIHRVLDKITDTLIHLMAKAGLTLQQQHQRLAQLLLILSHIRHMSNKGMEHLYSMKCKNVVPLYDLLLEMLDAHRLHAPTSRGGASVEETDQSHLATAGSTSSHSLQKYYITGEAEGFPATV
Protein-fragment complementation assay, or PCA, is a method for the identification and quantification of protein-protein interactions. In the PCA, the proteins of interest ("bait" and "prey") are each covalently linked to fragments of a third protein (e.g. DHFR, which acts as a "reporter"). Interaction between the bait and the prey proteins brings the fragments of the reporter protein in close proximity to allow them to form a functional reporter protein whose activity can be measured. The OT ER alpha / ER alpha assay is a homodimer PCA of the ligand binding domain (amino acids 310-547) of human ER alpha stably expressed in HEK293T cells. […] Fluorescent signal in the basal state of the assay is very low and is primarily punctuate and cytoplasmic. Modulation of this assay is quantified as an increase in mean fluorescence intensity in the nucleus (for agonists) or in the nucleus and cytoplasm (antagonists) relative to vehicle controls, and can be quantified on a high content imaging device or a laser scanning cytometer. The latter instrument is favored for this assay because of the rapid mode of data acquisition, the ability to acquire data from the entire cell population in a well (as opposed to a fraction of the well on the high content devices) and the larger dynamic range typically achieved with this instrument. To assess sensitivity of the ER alpha/ER alpha LBD assay to ligand, cells were treated with the ER agonist 17 beta-estradiol (E2) in 10-point concentration- response format for 24 hours and monitored response on a laser scanning plate cytometer (Acumen eX3; TTP Lab Tech).
In the case of `CCCC(=O)OCC`, the compound was classed as inactive.

On to `O=C(O)c1cccc(Oc2ccccc2)c1`, for which the compound was called inactive.

On to `CCC(C)(C)C(=O)O[C@H]1C[C@@H](C)C=C2C=C[C@H](C)[C@H](CC[C@@H]3C[C@@H](O)CC(=O)O3)[C@H]21`, for which the compound was classed as inactive.

Take `O=c1n(CC2CO2)c(=O)n(CC2CO2)c(=O)n1CC1CO1` (stereo not given): the outcome was inactive.

For `O=P(OC(CCl)CCl)(OC(CCl)CCl)OC(CCl)CCl`, the outcome was inactive.

With `O=c1[nH]c2ccc(S(=O)CCN3CCC(Cc4ccc(F)cc4)CC3)cc2o1` (stereo not given), the outcome was inactive.

As to `CC/C(=C\C(=N/O)C(N)=O)C(C)[N+](=O)[O-]` (stereo not given), the call was inactive.

As for `Nc1ccc(Nc2ccccc2)cc1`, the result was inactive.

For `O=C(NS(=O)(=O)/C=C/c1ccccc1)c1ccc(F)cc1Cl`, the call was inactive.

Take `Cn1cnc([N+](=O)[O-])c1Sc1ncnc2nc[nH]c12`: the outcome was inactive.

Turning to `COc1ccc(-n2nc(C(F)F)cc2-c2ccc(S(C)=O)cc2)cc1` (stereo not given), the compound was called inactive.

Regarding `C=CC(=C)CCC=C(C)C`, the compound was classed as inactive.

For the compound `COC(=O)c1c(Cl)c(Cl)c(C(=O)OC)c(Cl)c1Cl`, the call was inactive.

For `Cc1ccc(S(=O)(=O)O)cc1C`, the call was inactive.

In the case of `CC[C@H](C)C(=O)O[C@H]1C[C@@H](C)C=C2C=C[C@H](C)[C@H](CC[C@@H]3C[C@@H](O)CC(=O)O3)[C@H]21`, the compound was classed as inactive.

Take `CC[C@H]1CC[C@H](NCc2cc3c(cc2OC)[C@H]2C[C@H]2C(=O)N3C)[C@H](c2ccccc2)N1`: the call was inactive.

Take `C=CCCCCCCCCC(=O)O`: the outcome was inactive.

As for `Cn1c(=O)cc(Oc2ccc(F)cc2F)c2cnc(NCC(C)(C)O)nc21`, the AC50 was 50 µM (active).

For `CCOC(=O)COc1ccc2c(c1)CC(NCC(O)c1cccc(Cl)c1)CC2` (stereo not given), the result was inactive.

With `COC(=O)CC(=O)OC`, the compound was classed as inactive.

For the compound `COc1cccc(-c2ccc(/C=C\CN3CCCCCC3)cc2Cl)c1`, the call was inactive.

Regarding `CCCCCCCCO`, the compound was called inactive.

Consider `CC(C)=CCCC(C)=CC=O`, for which the outcome was inactive.

For `CCn1nc(Cc2ccccc2)cc1C1CCN(C[C@H]2C[C@H](N(C)[C@@H](C(=O)O)C(C)C)C[C@@H]2c2cccc(F)c2)CC1`, the call was inactive.

For the compound `CC(C)=CCCC(C)CCO` (stereo not given), the outcome was inactive.

As for `Cc1ccc(N)cc1O`, the result was inactive.

In the case of `COc1ccc2sc(C(=O)Nc3nnn[nH]3)c(OC(C)C)c2c1`, the outcome was inactive.

Take `CCCCC(CC)COC(=O)CCCCCCCCC(=O)OCC(CC)CCCC` (stereo not given): the AC50 is 12.1 µM (active).

For the compound `COC(=O)c1ccccc1O`, the outcome was inactive.

As for `CC(C)CCO`, the compound was called inactive.

Broadly, the AC50 is the concentration at which the activity in the assay is half-maximal.
